PubChem BioAssay (Tox21)
The source made the active and inactive calls. A call without a number means that no potency is given here. Calls follow the shape of the full dose curve.

The compounds below were run against Gonadotropin-releasing hormone receptor (Homo sapiens) (UniProt P30968) (assay: Human gonadotropin-releasing hormone receptor (GnRHR) small molecule agonists, calcium flux assay in GnRHR-HEK293 cells (AID 1920063; also: nearly all actives have a fitted effect of over 35% in size)). Conditions: calcium flux fluorescence, agonist mode; series mostly up to 57.6 µM.
Description: National Center for Advancing Translational Sciences [NCATS]
Division of Preclinical Innovation [DPI]
U.S. Environmental Protection Agency [EPA]
National Institutes of Environmental Health Sciences [NIEHS]
National Toxicology Program [NTP]
U.S. Food and Drug Administration [FDA]
Gonadotropin-releasing hormone receptor (GnRHR) is a G-protein-coupled receptor (GPCR) and acts (through phospholipase C) to increase intracellular inositol trisphosphate and then release intracellular calcium stores. Cell-based GnRHR-Hek293 calcium influx assay is using HEK293 cells that have been genetically engineered to express the human GnRHR, which activity can be measured by calcium signaling. A compound/drug can activate (agonist) GnRHR that can be monitored by levels of intracellular calcium.
GnRHR-HEK293 cells developed by Codex Corp contain human GnRHR reporter gene, which was stably integrated into HEK 293 cells. The compound activation can be detected by fluorescence intensity via calcium flux assay. This cell line has been used to screen the Tox21 10K compound library to identify GnRHR agonists.
GnRHR-Hek293 cells were dispensed at 1500cells/4uL/well in 1536-well black wall/clear bottom plates using a multidrop dispenser. After the assay plates were incubated at a 37 C/5% CO2 incubator for 18 hours, 4 uL of Calcium Dye Solution was added to each well. The plates were incubated at 37 C for 1 hour. For agonist mode, 23 nL of compounds dissolved in DMSO, positive controls or DMSO only was transferred to the assay plate by a pin tool station. The fluorescence intensity in the plates was measured using FDSS 7000EX kinetic plate reader with a filter set of Ex/Em=480/540 for 3 min at 1 sec intervals. Each test compound was measured at 15 concentrations and in triplicates.

Gonadotropin-releasing hormone receptor (Homo sapiens), sequence (P30968 whole entry, looked up): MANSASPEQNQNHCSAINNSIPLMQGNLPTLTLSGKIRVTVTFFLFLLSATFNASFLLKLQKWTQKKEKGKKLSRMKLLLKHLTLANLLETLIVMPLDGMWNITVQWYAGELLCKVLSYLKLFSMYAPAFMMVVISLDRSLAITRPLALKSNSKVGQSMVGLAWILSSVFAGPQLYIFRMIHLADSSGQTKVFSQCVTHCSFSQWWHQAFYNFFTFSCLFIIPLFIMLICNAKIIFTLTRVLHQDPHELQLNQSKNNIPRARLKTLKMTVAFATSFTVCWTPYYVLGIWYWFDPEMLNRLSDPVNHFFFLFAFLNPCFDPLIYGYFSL

SMILES	Potency
NC(=O)N1c2ccccc2C=Cc2ccccc21	inactive
O=S(=O)(O)c1ccc2ccccc2c1	inactive
OC[C@H]1O[C@@H](Oc2ccc(O)cc2)[C@H](O)[C@@H](O)[C@@H]1O	inactive
c1cnc2c(c1)ccc1cccnc12	inactive
CC(C)C(=O)Nc1ccc([N+](=O)[O-])c(C(F)(F)F)c1	inactive
CC1(C)C(=O)N(Cl)C(=O)N1Cl	inactive
CC(C)(Oc1ccc(C2CC2(Cl)Cl)cc1)C(=O)O (stereo not given)	inactive
CC1(C)NC(=O)N(c2ccc([N+](=O)[O-])c(C(F)(F)F)c2)C1=O	inactive
CN(C)c1ccc(C(=C2C=CC(=[N+](C)C)C=C2)c2ccccc2)cc1	inactive
CC(O)COc1ccccc1 (stereo not given)	inactive
NCCOCCO	inactive
CC1=C(/C=C/C(C)=C/C=C/C(C)=C/C(=O)O)C(C)(C)CCC1	inactive
C=C(C#N)C(=O)OCC	inactive
C[C@]12C=CC(=O)C=C1CC[C@@H]1[C@@H]2C(=O)C[C@@]2(C)[C@H]1CC[C@]2(O)C(=O)CO	inactive
CC1=CC(=O)CC(C)(C)C1	inactive
Cc1ccc(S(=O)(=O)N=C=O)cc1	inactive
O=C(O)c1cccc(C(=O)O)c1	inactive
CC(C)c1cccc(C(C)C)c1	inactive
C[C@]12C=CC(=O)C=C1CC[C@H]1[C@@H]3C[C@@H](O)[C@](O)(C(=O)CO)[C@@]3(C)C[C@H](O)[C@@]12F	inactive
O=C(OCC1CCC2OC2C1)C1CCC2OC2C1 (stereo not given)	inactive

SMILES	Potency
C[N+](C)(C)CCCCCC[N+](C)(C)C	inactive
CCC(C)C=O (stereo not given)	inactive
OC[C@@H](O)[C@H](O)[C@H](O)[C@@H](O)CO	inactive
CCOc1ccc(NC(=O)CC(C)O)cc1 (stereo not given)	inactive
CC1Cc2ccccc2N1NC(=O)c1ccc(Cl)c(S(N)(=O)=O)c1 (stereo not given)	inactive
COCC(C)O (stereo not given)	inactive
O=C1CCCCCCCCCCCN1	inactive
CC(COc1ccccc1)N(CCCl)Cc1ccccc1 (stereo not given)	inactive
O=C1O[C@H]([C@@H](O)CO)C(O)=C1O	inactive
CC(=O)Nc1ccccc1	inactive
O=C(O)CCCCCCCC(=O)O	inactive
OCCOCCN1CCN(C(c2ccccc2)c2ccc(Cl)cc2)CC1 (stereo not given)	inactive
O=c1cc[nH]c(=S)[nH]1	inactive
COC(=O)CCC(=O)OC	inactive
O=C(O)Cn1c(=O)n(Cc2ccc(Br)cc2F)c(=O)c2ccc(Cl)cc21	inactive
Cc1cnc(NC(=O)C2=C(O)c3ccccc3S(=O)(=O)N2C)s1	inactive
CN1CCC[C@H]1c1cccnc1	inactive
CC(=O)CC(c1ccccc1)c1c(O)c2ccccc2oc1=O (stereo not given)	inactive
CC(O)CC(C)(C)O (stereo not given)	inactive
CC(=O)Nc1ccc(C(=O)O)cc1	inactive
